Laboratory results taken from PubChem BioAssay (Tox21).
Where “and” joins values, the source holds several entries; their conditions need not be identical. Equal values may be shown once. Inconclusive results are not listed. Entries that show only a call come without a potency. Where a structure was tested more than once in an assay, its records may differ in their call. Calls of active or inactive are those of the source. Calls follow the shape of the dose curve; as a rule, active = well fitted cell-killing curve with a large enough effect in the repeat runs; inconclusive = weak or mixed curves, or effect the other way; inactive = no such curve, though single readings can be large or run the other way.

experiment: qHTS assay for identifying genotoxic compounds that show differential cytotoxicity against isogenic chicken DT40 cell lines with known DNA damage response pathways - wild type cell line (AID 743012); conditions: DT40 wild type chicken cells viability, CellTiter-Glo, 40 h; series mostly up to 68.4 µM; also: nearly all actives have a fitted effect of over 60% in size
Description: U.S. Tox21 Program National Center for Advancing Translational Sciences [NCATS] NIH Chemical Genomics Center [NCGC] U.S. Environmental Protection Agency [EPA] National Institutes of Environmental Health Sciences [NIEHS] National Toxicology Program [NTP] U.S. Food and Drug Administration [FDA] Tox21 Assay Overview: DNA repair pathways play a critical role in cellular homeostasis by repairing DNA damage induced by endogenous processes and xenobiotics. Isogenic chicken DT40 cell lines deficient in different DNA repair pathways can be used to identify genotoxic compounds and aid in characterizing the nature of the DNA damage induced. Two DNA repair-deficient cell lines with disrupted genes, Rad54/Ku70 or Rev3, were used to screen the Tox21 10K compound library. Possible genotoxicity was based on the presence of a significant increase in cytotoxicity in one or more of the DNA repair-deficient cell lines compared to that observed in the parental DNA repair-proficient cell line. CellTiter Glo viability assay (Promega, Madison, WI) was used to measure cell viability in these cells after compound treatment. This assay includes the data from the wild type cell line.
Tox21 Assay Protocol Summary: 300 DT40 wild type cells in 5 uL/well were dispensed into white, solid-bottom 1536-well plates using a Multidrop Combi (ThermoFisher Scientific, Waltham, MA) dispenser. After the assay plates were incubated at 37 C/5% CO2 for approximately 0.5 hour, 23 nL of compounds dissolved in DMSO, positive controls or DMSO only was transferred into the assay plate by a pintool work station (Kalypsys, San Diego, CA). The assay plates were incubated at 37 C/5% CO2 for 40 hours. After 5 uL per well of CellTiter-Glo reagent was added into each well of the assay plates, the plates were incubated for 30 min at room temperature and the luminescence intensity of the plates was measured using a ViewLux (PerkinElmer, Shelton, CT) plate reader.
Potency is read from the fitted curve at half-maximal effect.

**Q.** Which Potency does the source give for `CCCCCNCCCCC` here?
**A.** Its Potency is “inactive”.

**Q.** With `CC(C)=CCC/C(C)=C/C=O` as the compound, how does the Potency read?
**A.** Its Potency is “inactive”.

**Q.** With `O=c1n(CCCN2CCN(c3cccc(Cl)c3)CC2)nc2ccccn12` as the compound, how does the Potency read?
**A.** Its Potency is “inactive and 54.5 µM (active)”.

**Q.** For `CC(=O)CC(=O)N(C)C`, which Potency is on record?
**A.** The Potency was “inactive”.

**Q.** For `Cc1cc(C)cc(O)c1`, which Potency is on record?
**A.** Its Potency is “inactive”.

**Q.** With `COCN(COC)c1nc(N(COC)COC)nc(N(COC)COC)n1` as the compound, how does the Potency read?
**A.** Its Potency is “inactive”.

**Q.** Which Potency does the source give for `Nc1nc(N)c2nc(-c3ccccc3)c(N)nc2n1` here?
**A.** The Potency was 11.9 µM (active) and 12.3 µM (active) and 4.86 µM (active).

**Q.** Which Potency does the source give for `O=C1O[C@H]([C@H](O)CO)C(O)=C1O` here?
**A.** The Potency was “inactive”.

**Q.** For `O=C1CCCCCCCCCCC1`, which Potency is on record?
**A.** Its Potency is “inactive”.

**Q.** With `CCCCCCCCO` as the compound, how does the Potency read?
**A.** Its Potency is “inactive”.

**Q.** With `O=C1OC(=O)c2c(Cl)c(Cl)c(Cl)c(Cl)c21` as the compound, how does the Potency read?
**A.** Its Potency is “inactive”.

**Q.** Which Potency does the source give for `CCOC(=O)c1ccc(O)cc1` here?
**A.** The Potency was “inactive”.

**Q.** Which Potency does the source give for `O=Cc1ccc(CO)o1` here?
**A.** The Potency was “inactive”.

**Q.** With `Cc1ccc(C(C)C)cc1` as the compound, how does the Potency read?
**A.** The Potency was “inactive”.

**Q.** For `CC[N+](CC)(CC(=O)Nc1c(C)cccc1C)Cc1ccccc1`, which Potency is on record?
**A.** The Potency was “inactive and 43.3 µM (active)”.

**Q.** With `CCCCCCCCC(=O)O` as the compound, how does the Potency read?
**A.** The Potency was “inactive”.

**Q.** Which Potency does the source give for `Clc1cccc(Cl)c1NC1=NCCN1` here?
**A.** Its Potency is “inactive”.

**Q.** With `CCc1cccc(O)c1` as the compound, how does the Potency read?
**A.** Its Potency is “inactive”.

**Q.** Which Potency does the source give for `OCC(CO)(CO)CO` here?
**A.** Its Potency is “inactive”.

**Q.** Which Potency does the source give for `C[Si](C)(C)N[Si](C)(C)C` here?
**A.** The Potency was “inactive”.

**Q.** With `CCOC(=O)CC(=O)OCC` as the compound, how does the Potency read?
**A.** The Potency was “inactive”.

**Q.** Which Potency does the source give for `Cc1ccc(C)c(S(=O)(=O)O)c1` here?
**A.** Its Potency is “inactive”.

**Q.** For `Nc1cccc(N)n1`, which Potency is on record?
**A.** The Potency was “inactive”.

**Q.** For `CCCCCC(C)=O`, which Potency is on record?
**A.** Its Potency is “inactive”.

**Q.** Which Potency does the source give for `CC(=O)Nc1ccc(CC(=O)O)cc1` here?
**A.** Its Potency is “inactive”.

**Q.** With `CC(C)(CO)CO` as the compound, how does the Potency read?
**A.** Its Potency is “inactive”.

**Q.** With `OB(O)O` as the compound, how does the Potency read?
**A.** Its Potency is “inactive”.

**Q.** Which Potency does the source give for `Oc1ccc(Cc2ccccc2O)cc1` here?
**A.** Its Potency is “inactive”.

**Q.** With `CC(=O)OC/C=C(\C)CCC=C(C)C` as the compound, how does the Potency read?
**A.** The Potency was “inactive”.

**Q.** For `CCc1cccc(CC)c1N`, which Potency is on record?
**A.** The Potency was “inactive”.

**Q.** For `Cc1cc(CC(=O)O)n(C)c1C(=O)c1ccc(Cl)cc1`, which Potency is on record?
**A.** Its Potency is “inactive”.

**Q.** With `C=C(C)CC(C)(C)C` as the compound, how does the Potency read?
**A.** The Potency was “inactive”.

**Q.** Which Potency does the source give for `CC1(C)[C@@H](O[C@H]2O[C@H](C(=O)O)[C@@H](O)[C@H](O)[C@H]2O[C@@H]2O[C@H](C(=O)O)[C@@H](O)[C@H](O)[C@H]2O)CC[C@]2(C)[C@H]3C(=O)C=C4[C@@H]5C[C@@](C)(C(=O)O)CC[C@]5(C)CC[C@@]4(C)[C@]3(C)CC[C@@H]12` here?
**A.** Its Potency is “inactive”.

**Q.** For `C=CC(C)(C)C`, which Potency is on record?
**A.** Its Potency is “inactive”.

**Q.** With `C=C(CC(=O)O)C(=O)O` as the compound, how does the Potency read?
**A.** The Potency was “inactive”.

**Q.** With `Cc1ccc([N+](=O)[O-])cc1N` as the compound, how does the Potency read?
**A.** Its Potency is “inactive”.

**Q.** Which Potency does the source give for `CCCOC(=O)NCCCN(C)C` here?
**A.** The Potency was “inactive”.

**Q.** Which Potency does the source give for `C[n+]1ccn(CCO)c1` here?
**A.** The Potency was “inactive”.

**Q.** With `CC1(C)C(=O)N(Cl)C(=O)N1Cl` as the compound, how does the Potency read?
**A.** Its Potency is “inactive”.

**Q.** For `CCn1cc(C(=O)O)c(=O)c2cc3c(cc21)OCO3`, which Potency is on record?
**A.** The Potency was “inactive”.
